# Measurements reported in the supplement of paper PMC9950053.
# Structures can show the parent of a compound that is named as a salt.
# System: Danio rerio larvae (5 dpf)
# Experiment: excitability (activity period 17 minus period 16, 1-s interval sound) minus DMSO control (percentage points); higher = more acoustic excitability than DMSO larvae
# Settings: 10 µM; exposure time: 3 h pre-incubation + 3 h imaging
# Protocol: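 Wild-type 5 dpf zebrafish larvae (n=48 per drug, 96-well plates, 28.5 °C) were exposed to Tocris FDA-approved library compounds at 10 µM (0.1% DMSO) for 3 h before and 3 h during imaging. Images were taken every 6 s during visual (moving coloured lines) and acoustic stimuli, and larvae were tracked with the DeepLabCut-based Z-LaP Tracker. Each behavioural measure is the treated-group mean minus the DMSO vehicle control mean (n=844), in percentage points. This mapping covers compounds with 4-character plate codes.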
row,SMILES,excitability
1,Cc1ccsc1C(=CCCN1CCC[C@@H](C(=O)O)C1)c1sccc1C [Tiagabine hydrochloride],-6.75
2,Cc1ccc(O)c([C@H](CCN(C(C)C)C(C)C)c2ccccc2)c1 [Tolterodine L-tartrate],4.8
3,C[C@H](Cc1cc2c(c(C(N)=O)c1)N(CCCO)CC2)NCCOc1ccccc1OCC(F)(F)F [Silodosin],22.6
4,Nc1cccc2c1CN(C1CCC(=O)NC1=O)C2=O (stereo not given) [Lenalidomide],-1.97
5,C[C@]12CC[C@@H]3c4ccc(O)cc4C[C@@H](CCCCCCCCC[S+]([O-])CCCC(F)(F)C(F)(F)F)[C@H]3[C@@H]1CC[C@@H]2O (stereo not given in full),3.06
6,COc1ccc(-c2ccc3cc(C(=O)O)ccc3c2)cc1C12CC3CC(CC(C3)C1)C2 [Adapalene],0.726
7,CC[C@H](C)C(=O)O[C@H]1C[C@@H](C)C=C2C=C[C@H](C)[C@H](CC[C@@H]3C[C@@H](O)CC(=O)O3)[C@H]21 [Lovastatin],15
8,C[C@@H](O[C@H]1OCCN(Cc2n[nH]c(=O)[nH]2)[C@H]1c1ccc(F)cc1)c1cc(C(F)(F)F)cc(C(F)(F)F)c1 [Aprepitant],8.09
9,CCCc1nc2c(C)cc(-c3nc4ccccc4n3C)cc2n1Cc1ccc(-c2ccccc2C(=O)O)cc1 [Telmisartan],15.1
10,OC(CNCC(O)C1CCc2cc(F)ccc2O1)C1CCc2cc(F)ccc2O1 (stereo not given) [Nebivolol hydrochloride],12.7
11,CCC(C)(C)C(=O)O[C@H]1C[C@@H](C)C=C2C=C[C@H](C)[C@H](CC[C@@H]3C[C@@H](O)CC(=O)O3)[C@H]21 [Simvastatin],10.2
12,Nc1nc(NC2CC2)c2ncn([C@H]3C=C[C@@H](CO)C3)c2n1 [Abacavir hemisulfate],0.611
13,CC(C)(C(=O)c1cccnc1)c1cccnc1 [Metyrapone],15.8
14,CC1=Nc2ccc(Cl)cc2S(=O)(=O)N1 [Diazoxide],3.88
15,NS(=O)(=O)Cc1noc2ccccc12 [Zonisamide],4.75
16,Cc1ccccc1C(=O)Nc1ccc(C(=O)N2CCCC(O)c3cc(Cl)ccc32)c(C)c1 (stereo not given) [Tolvaptan],8.2
17,COC(=O)C1=C(C)NC(C)=C(C(=O)OC(C)C)C1c1cccc2nonc12 (stereo not given) [Isradipine],15.3
18,C=CC(=O)N1CCC[C@@H](n2nc(-c3ccc(Oc4ccccc4)cc3)c3c(N)ncnc32)C1 [Ibrutinib],-1.71
19,Clc1ccc(COC(Cn2ccnc2)c2ccc(Cl)cc2Cl)c(Cl)c1 (stereo not given) [Miconazole nitrate],-1.24
20,CC#C[C@]1(O)CC[C@H]2[C@@H]3CCC4=CC(=O)CCC4=C3[C@@H](c3ccc(N(C)C)cc3)C[C@@]21C [Mifepristone],5.63

row,SMILES,excitability
1,Cc1nnc(C(C)C)n1C1C[C@H]2CC[C@@H](C1)N2CC[C@H](NC(=O)C1CCC(F)(F)CC1)c1ccccc1 (stereo in doubt) [Maraviroc],6.13
2,CN1CCN2c3ncccc3Cc3ccccc3C2C1 (stereo not given) [Mirtazapine],4.38
3,O=C(Nc1c(Cl)cncc1Cl)c1ccc(OC(F)F)c(OCC2CC2)c1 [Roflumilast],13.4
4,Cc1cccc(C)c1OCC(C)N (stereo not given) [Mexiletine hydrochloride],3.31
5,CCCCC(=O)N(Cc1ccc(-c2ccccc2-c2nnn[nH]2)cc1)[C@H](C(=O)O)C(C)C [Valsartan],-1.67
6,COc1ccc(C[C@@H](C)NC[C@H](O)c2ccc(O)c(NC=O)c2)cc1 [Arformoterol tartrate],4.62
7,Cc1ccc(NC(=O)c2ccc(CN3CCN(C)CC3)cc2)cc1Nc1nccc(-c2cccnc2)n1 [Imatinib mesylate],13.3
8,CCOc1ccccc1OCCN[C@H](C)Cc1ccc(OC)c(S(N)(=O)=O)c1 [Tamsulosin hydrochloride],16.7
9,OCCN(CCO)c1nc(N2CCCCC2)c2nc(N(CCO)CCO)nc(N3CCCCC3)c2n1 [Dipyridamole],-2.85
10,C/C(O)=C(\C#N)C(=O)Nc1ccc(C(F)(F)F)cc1 [Teriflunomide],9.34
11,CCCN(CCC)S(=O)(=O)c1ccc(C(=O)O)cc1 [Probenecid],5.41
12,CCOc1nc2cccc(C(=O)O)c2n1Cc1ccc(-c2ccccc2-c2noc(=O)[nH]2)cc1 [Azilsartan],4.01
13,CNC(=O)c1ccccc1Sc1ccc2c(/C=C/c3ccccn3)n[nH]c2c1 [Axitinib],1.48
14,CCCCCOC(=O)Nc1nc(=O)n([C@@H]2O[C@H](C)[C@@H](O)[C@H]2O)cc1F [Capecitabine],6.07
15,O=C(c1ccc(OCCN2CCCCC2)cc1)c1c(-c2ccc(O)cc2)sc2cc(O)ccc12 [Raloxifene hydrochloride],9.77
16,CC(=O)Oc1ccccc1C(=O)O [Aspirin],10.3
17,COc1cc(Nc2c(C#N)cnc3cc(OCCCN4CCN(C)CC4)c(OC)cc23)c(Cl)cc1Cl [Bosutinib],7.41
18,OCCOCCN1CCN(C2=Nc3ccccc3Sc3ccccc32)CC1 [Quetiapine hemifumarate],9.04
19,Nc1cc(N2CCCCC2)nc(N)[n+]1[O-] [Minoxidil],0.502
20,CN1CC[C@@H](NC(=O)Nc2ccc(C#N)cc2)C[C@@H]1c1nc2ccccc2[nH]1,6.95
